Measured values published in PubChem BioAssay (Tox21).
“And” between values parts separate entries of the source, which are not always exact repeats. Equal values may be shown once. Results filed as inconclusive are left out. Entries that show only a call come without a potency. The source made the active and inactive calls. Calls come from the whole dose curve; as a rule, active = well fitted cell-killing curve with a large enough effect in the repeat runs; inconclusive = weak or mixed curves; inactive = no such curve, though single readings can be large or run the other way.

Assay: qHTS assay for identifying genotoxic compounds that show differential cytotoxicity against isogenic chicken DT40 cell lines with known DNA damage response pathways - Rad54/Ku70 mutant cell line (AID 743015); note: nearly all actives have a fitted effect of over 60% in size
Conditions: DT40 Rad54/Ku70 mutant viability, CellTiter-Glo, 40 h; series mostly up to 66.8 µM
Potency is the fitted concentration of half-maximal effect.

| SMILES | Potency |
| --- | --- |
| FC(F)(F)C(F)(F)C(F)(F)C(F)(F)C(F)(F)C(F)(F)F | inactive |
| O=C1/C(=C\c2cccs2)CCC/C1=C\c1cccs1 | 29.8 µM (active) |
| C/C=C1\NC(=O)[C@H]2CSSCC/C=C/[C@H](CC(=O)N[C@H](C(C)C)C(=O)N2)OC(=O)C(C(C)C)NC1=O (some centres undefined) | 0.0017 µM (active) |
| CCCCCCCCCCCCCCCCCCCCCCO | inactive |
| OCCO[C@@H]1[C@@H](O)[C@H](O)[C@@H](CO)O[C@@H]1O | inactive |
| CCC[C@@]1(CCc2ccccc2)CC(O)=C([C@H](CC)c2cccc(NS(=O)(=O)c3ccc(C(F)(F)F)cn3)c2)C(=O)O1 | inactive |
| CCCCCCCCCCCCCCCCCC(=O)[O][Al] | inactive |
| CCN(CC)c1ccc(C(=C2C=CC(=[N+](CC)CC)C=C2)c2ccccc2)cc1 | 0.106 µM (active) |
| C[C@H]1C[C@H]2[C@@H]3CCC4=CC(=O)C=C[C@]4(C)[C@@]3(F)[C@@H](O)C[C@]2(C)[C@@]1(O)C(=O)CCl | 23.7 µM (active) |
| c1ccc2c(c1)Sc1ccccc1N2CCN1CCCC1 | 16.8 µM (active) |
| CCCCC(F)(F)[C@@]1(O)CC[C@H]2[C@@H](CC(=O)[C@@H]2CCCCCCC(=O)O)O1 | inactive |
| CO/N=C(\C(=O)N[C@@H]1C(=O)N2C(C(=O)O)=C(CSc3nnnn3C)CS[C@H]12)c1csc(N)n1 | inactive |
| CS(=O)(=O)Nc1cc2occ(NC=O)c(=O)c2cc1Oc1ccccc1 | inactive |
| Nc1ncnc(Nc2ccc(Cl)cc2)n1 | inactive |
| Cc1c(N)nc(C(CC(N)=O)NCC(N)C(N)=O)nc1C(=O)NC(C(=O)NC(C)C(O)C(C)C(=O)NC(C(=O)NCCc1nc(-c2nc(C(=O)NCCCN[C@@H](C)c3ccccc3)cs2)cs1)C(C)O)C(O[C@@H]1O[C@@H](CO)[C@@H](O)[C@H](O)[C@@H]1O[C@H]1O[C@H](CO)[C@@H](O)[C@H](OC(N)=O)[C@@H]1O)c1cnc[nH]1 (some centres undefined) | 0.0531 µM (active) |
| C[C@]12CC[C@@H]3c4ccc(OS(=O)(=O)O)cc4CC[C@H]3[C@@H]1CCC2=O | inactive |
| CN1[C@@H]2CC[C@H]1CC(OC(c1ccccc1)c1ccccc1)C2 (some centres undefined) | 8.41 µM (active) and 23.7 µM (active) and 11.9 µM (active) |
| CCCc1ccc(C(=O)O)cc1 | inactive |
| Cc1cccc(C)c1Nc1ncccc1C(=O)O | inactive |
| O=C1O[C@H]2[C@H](O)[C@@H]1OC(O)[C@H]2O (some centres undefined) | inactive |

| SMILES | Potency |
| --- | --- |
| CC(C)(C)NCC(O)c1ccc(O)c(CO)n1 (centres undefined) | inactive |
| Nc1nc(=O)n([C@@H]2CS[C@H](CO)O2)cc1F | inactive |
| NCCCC[C@H](NC(=O)[C@@H]1CCCN1C(=O)[C@@H]1CSSC[C@H](N)C(=O)N[C@@H](Cc2ccccc2)C(=O)N[C@@H](Cc2ccccc2)C(=O)N[C@@H](CCC(N)=O)C(=O)N[C@@H](CC(N)=O)C(=O)N1)C(=O)NCC(N)=O | inactive |
| CCCCCCCCCCCCCCCC(=O)OC[C@@H](NC(=O)C(Cl)Cl)[C@H](O)c1ccc([N+](=O)[O-])cc1 | inactive |
| N=C(N)c1ccc(OCCCOc2ccc(C(=N)N)cc2Br)c(Br)c1 | 6.68 µM (active) |
| N[C@H](CC(=O)O)C(=O)O | inactive |
| CS(=O)(=O)OCCCNCCCOS(C)(=O)=O | inactive |
| O=[n+]1ccn([O-])c2ccccc21 | inactive |
| O=C(O)[C@H]1/C(=C/CO)O[C@@H]2CC(=O)N21 | inactive |
| CCC(=O)OCC(=O)[C@@]1(OC(=O)CC)[C@@H](C)C[C@H]2[C@@H]3CCC4=CC(=O)C=C[C@]4(C)[C@@]3(Cl)[C@@H](O)C[C@@]21C | 13.3 µM (active) |
| COc1ccc(CNCC(O)COc2ccc3[nH]c(=O)ccc3c2)cc1OC (centres undefined) | inactive |
| O=C(O)C1CCCN1 (centres undefined) | inactive |
| Cc1cc2nc3c(=O)[nH]c(=O)nc-3n(C[C@H](O)[C@H](O)[C@H](O)COP(=O)(O)OP(=O)(O)OC[C@H]3O[C@@H](n4cnc5c(N)ncnc54)[C@H](O)[C@@H]3O)c2cc1C | inactive |
| Cc1ccc(C2(O)CCN(CCCC(=O)c3ccc(F)cc3)CC2)cc1 | 10.6 µM (active) |
| CC(C(=O)O)c1ccc(C2CCCCC2)c2ccccc12 (centres undefined) | inactive |
| CO[C@H]1C[C@@H]2CC[C@@H](C)[C@@](O)(O2)C(=O)C(=O)N2CCCC[C@H]2C(=O)O[C@H]([C@H](C)C[C@@H]2CC[C@@H](OCCO)[C@H](OC)C2)CC(=O)[C@H](C)/C=C(\C)[C@@H](O)[C@@H](OC)C(=O)[C@H](C)C[C@H](C)/C=C/C=C/C=C/1C | 0.0168 µM (active) |
| CCCCCCCN(CC)CCCC(O)c1ccc(NS(C)(=O)=O)cc1 (centres undefined) | 26.6 µM (active) |
| CC(C)(C)CC(=O)OCC(=O)[C@@]12OC(C)(C)O[C@@H]1C[C@H]1[C@@H]3CCC4=CC(=O)C=C[C@]4(C)[C@@]3(F)[C@@H](O)C[C@@]12C | inactive |
| CO/N=C(\C(=O)N[C@@H]1C(=O)N2C(C(=O)O)=CCS[C@H]12)c1csc(N)n1 | inactive |
